The results in this text go back to PubChem BioAssay (NCATS).

Common to all, as to assay: qHTS profiling for inhibitors of Plasmodium falciparum proliferation (AID 504749); further: nearly all actives have a fitted effect of over 60% in size
Conditions in all cases: P. falciparum in erythrocytes, SYBR Green DNA, 72 h; series mostly up to 28.7 µM

One experiment concerns CP335. The essentials:
(§1)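 Readout was DNA-dye fluorescence from lysed cultures, ex 485/em 535 nm. Parasitized red cells had grown 72 h with compound; data scaled between 0.29 uM artemisinin and DMSO wells and corrected using vehicle-only plates.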

The test system of another experiment is DIV17. The essentials: as §1
The next experiment relates to Dd2. The essentials:
as §1

In the next experiment the test system is FAB9. The essentials: as §1
In a further experiment the test system is HB3. The essentials: as §1
In the next experiment the test system is JCK. The essentials:
as §1

The test system of the next experiment is DFO2036. The essentials:
as §1

In the next experiment the test system is DIV14. The essentials: as §1
For the next experiment, the system named is GB4. The essentials:
as §1

Another experiment deals with ICS. The essentials: as §1
The subject of the next experiment is P93_24. The essentials: as §1
The subject of a further experiment is PC26. The essentials:
as §1

Another experiment has as its system CP329. The essentials:
as §1

In the next experiment the test system is DIV30. The essentials:
as §1

The test system of another experiment is ECU. The essentials: as §1
The subject of another experiment is N140. The essentials:
as §1

Another experiment concerns P94_40. The essentials: as §1
The subject of the next experiment is PAD. The essentials: as §1
The test system of a further experiment is PC15. The essentials:
as §1

The subject of a further experiment is PC49. The essentials: as §1

Records with an inconclusive call do not appear. Calls of active or inactive are those of the source. The call rests on the fitted dose curve; in most records, active means well fitted inhibition curve with a large enough effect; inconclusive means small, poorly fitted or top-dose-only effect; inactive means flat fitted curve, though single readings scatter.
Potency means the concentration at half of the fitted maximal effect.

As to `CCN(CC)CCOC(=O)C(C)(c1ccccc1)c1ccccc1`, the Potency with CP335 is 4780 nM (active); in the experiment on DIV17, 6010 nM (active); in the experiment with Dd2, 89.1 nM (active). Also, the Potency result with FAB9, with HB3 and in the experiment with JCK was “inactive” in each case.

Turning to `Oc1ccc2[nH]cc(CCCCN3CC=C(c4ccccc4)CC3)c2c1`, the Potency in the experiment on DFO2036 is 10000 nM (active); in the experiment with DIV14, 13500 nM (active); in the experiment on DIV17, 13500 nM (active); in the experiment on Dd2, 11200 nM (active); in the experiment with GB4, 9530 nM (active); in the experiment with ICS it was 8910 nM (active). Besides, the Potency in the experiment with P93_24 was 11200 nM (active); in the experiment on PC26, 13500 nM (active). In addition, the Potency result in the experiment with FAB9 and in the experiment on JCK was “inactive” in each case.

Take `CCC1(c2ccccc2)CCC(=O)NC1=O` (centres undefined): the Potency entry with CP329, in the experiment on CP335, in the experiment on DFO2036, in the experiment on DIV14, with DIV30 and in the experiment with Dd2 was “inactive” in each case. The Potency entry in the experiment on ECU, with FAB9, in the experiment on JCK, with N140, in the experiment with P94_40 and with PAD was “inactive” each time. The Potency result in the experiment with PC15, with PC26 and with PC49 was “inactive” throughout. Further, the Potency with ICS is 11200 nM (active).

In the case of `CC[C@]1(O)CC[C@H]2[C@@H]3CCC4=CCCC[C@@H]4[C@H]3CC[C@@]21C`, the Potency result in the experiment with CP329, in the experiment on CP335, in the experiment with Dd2, in the experiment with ECU, in the experiment with FAB9 and with GB4 was “inactive” each time. The Potency entry in the experiment on HB3, with JCK, in the experiment with PC15, in the experiment on PC26 and with PC49 was “inactive” throughout. Further, the Potency in the experiment with P94_40 is 11200 nM (active).

`O=C(CCCN1CCC(n2c(=O)[nH]c3ccccc32)CC1)c1ccc(F)cc1`: the Potency in the experiment on CP335 is 1440 nM (active); with DFO2036 it was 1580 nM (active); in the experiment on DIV14 it was 642 nM (active); in the experiment on DIV17 it was 642 nM (active); with DIV30 it was 2560 nM (active); in the experiment on Dd2 it was 1000 nM (active). The Potency in the experiment with ECU was 1780 nM (active); in the experiment with FAB9 it was 3980 nM (active); in the experiment with GB4, 809 nM (active); in the experiment with HB3 it was 1000 nM (active); in the experiment on ICS it was 316 nM (active); in the experiment with JCK, 3550 nM (active). The Potency was 891 nM (active) in the experiment on N140; 891 nM (active) in the experiment on P93_24; 891 nM (active) with P94_40; 1120 nM (active) in the experiment with PAD; 1260 nM (active) in the experiment with PC15; 2560 nM (active) in the experiment with PC26. In the experiment on PC49, the Potency is 2820 nM (active).

In the case of `CN1C[C@@H](NS(=O)(=O)N(C)C)C[C@@H]2c3cccc4c3c(cn4C)C[C@H]21`, the Potency entry in the experiment with DFO2036, in the experiment on DIV14, with DIV17, in the experiment with ECU, in the experiment on FAB9 and with GB4 was “inactive” each time. For the same compound, the Potency result with HB3, in the experiment on JCK, in the experiment with N140, in the experiment on PAD, with PC15 and with PC26 was “inactive” in each case. Further, the Potency entry in the experiment with PC49 is “inactive”.

For the compound `CC(C)(C)OC(=O)c1ncn2c1[C@@H]1CCCN1C(=O)c1c(Br)cccc1-2`, the Potency result in the experiment on CP329, with CP335, with DFO2036, in the experiment on DIV14, in the experiment on DIV30 and with Dd2 was “inactive” throughout. Moreover, the Potency result in the experiment on ECU, in the experiment on FAB9, with GB4, with HB3, with JCK and with N140 was “inactive” throughout. Further, the Potency result in the experiment with P93_24, in the experiment on P94_40, in the experiment with PAD, in the experiment on PC15, with PC26 and in the experiment with PC49 was “inactive” throughout.
